An excerpt weighted towards active compounds, which were near 0.9% of everything screened.
SRC1 TRFRET art – counter-screen for PPARgamma SRC-1 recruitment agonists: TR-FRET artefact; TR-FRET detection artefact counter-screen, emission ratio; hits give high values; TR-FRET ratio at 8 µM; 0.34% of 99,000 active; AID 1051; in the data active means TR-FRET ratio above about 2300
PPARg SRC-2 ag – PPARgamma-driven SRC-2 recruitment agonism. 0.34% of 200,000 active. activation, % at 8 µM. PPARgamma LBD-SRC-2 recruitment, biochemical; in the data active means activation above about 22%;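 further: 0% = vehicle and 100% = reference agonist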
Target sequence (P37231 whole entry, looked up, the tested form may be a part): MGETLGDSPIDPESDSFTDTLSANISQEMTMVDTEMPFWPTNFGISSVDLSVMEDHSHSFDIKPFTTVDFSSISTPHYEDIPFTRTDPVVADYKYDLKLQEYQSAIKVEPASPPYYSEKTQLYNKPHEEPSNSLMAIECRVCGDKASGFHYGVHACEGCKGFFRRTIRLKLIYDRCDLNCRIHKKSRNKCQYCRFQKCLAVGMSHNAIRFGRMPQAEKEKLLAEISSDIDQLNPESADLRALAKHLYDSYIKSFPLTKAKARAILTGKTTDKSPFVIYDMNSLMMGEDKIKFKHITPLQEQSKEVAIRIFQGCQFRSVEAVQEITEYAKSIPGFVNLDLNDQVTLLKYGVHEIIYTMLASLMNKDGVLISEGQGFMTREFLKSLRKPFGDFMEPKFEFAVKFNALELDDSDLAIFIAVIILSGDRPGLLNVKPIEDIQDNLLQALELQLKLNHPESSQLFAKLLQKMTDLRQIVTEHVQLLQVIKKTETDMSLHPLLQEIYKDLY
SRC3 TRFRET art – TR-FRET artefact, counter-screen to PPARgamma/SRC-3 agonist assay; AID 1048; PPARgamma/SRC-3 format; hits give high values; TR-FRET ratio at 8 µM; 0.39% of 99,000 active
PPARg SRC-3 ag – agonists of human PPARgamma SRC-3 coactivator recruitment. 0.26% of 200,000 active. activation, % at 8 µM. biochemical PPARgamma/SRC-3 coactivator recruitment assay; in the data active means activation above about 23%;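 further: 0% = DMSO and 100% = reference agonist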
PPARg SRC-1 ag – promotes SRC-1 coactivator recruitment by human PPARgamma | P37231 | PPARgamma-SRC-1 coactivator recruitment biochemical assay | activation, % at 8 µM | 0.41% of 200,000 active | AID 631; in the data active means activation above about 19%;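 further: 0% = DMSO and 100% = reference agonist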
TR-FRET SRC-2 ct – TR-FRET artefact, counter-screen to PPARgamma/SRC-2 agonist assay. hits give high values. TR-FRET ratio at 8 µM. 0.4% of 200,000 active. AID 1049
* = called active by the depositor. Unless noted, no stated cut-off is given here; in the data, active means TR-FRET ratio above about 2000; inactive means the rest.

How did O=C(COc1ccccc1-c1ccccc1)NCc1ccco1 do in these assays?
SRC1 TRFRET art: 4796*; PPARg SRC-2 ag: 3; SRC3 TRFRET art: 1556; PPARg SRC-3 ag: -5; PPARg SRC-1 ag: 54*; TR-FRET SRC-2 ct: 1456

How did O=S(=O)(c1ccc(OCC2CO2)cc1)c1ccc(OCC2CO2)cc1 (stereo not given) do in these assays?
SRC1 TRFRET art: 1630; PPARg SRC-2 ag: 10; SRC3 TRFRET art: 1543; PPARg SRC-3 ag: 6; PPARg SRC-1 ag: 6; TR-FRET SRC-2 ct: 1520

Results for Cc1n[nH]c(C)c1S(=O)(=O)N(CC(=O)Nc1ccc2c(c1)OCCO2)c1ccc(C(C)C)cc1 ?
PPARg SRC-2 ag: 24*; PPARg SRC-3 ag: 0; PPARg SRC-1 ag: 7; TR-FRET SRC-2 ct: 1632

Results for Cc1cc(N2CCC(C(=O)NC3CCCCC3)CC2)nc(-c2ccccc2)n1 ?
SRC1 TRFRET art: 1560; PPARg SRC-2 ag: 4; SRC3 TRFRET art: 2155*; PPARg SRC-3 ag: 10; PPARg SRC-1 ag: 6; TR-FRET SRC-2 ct: 1528

Results for COc1ccc(C2(CNC(=O)c3cccs3)CCOCC2)cc1 ?
SRC1 TRFRET art: 1871; PPARg SRC-2 ag: 1; SRC3 TRFRET art: 1473; PPARg SRC-3 ag: -4; PPARg SRC-1 ag: -5; TR-FRET SRC-2 ct: 1645

How did Cn1c(C(=O)NCc2ccco2)cc2c(=O)[nH]c3ccccc3c21 do in these assays?
SRC1 TRFRET art: 2510*; PPARg SRC-2 ag: 6; SRC3 TRFRET art: 1309; PPARg SRC-3 ag: 0; PPARg SRC-1 ag: 23*; TR-FRET SRC-2 ct: 1736

What do the screens show for `Nc1nc(C2CCCN2S(=O)(=O)c2ccc(Cl)cc2)cs1` (stereo not given)?
PPARg SRC-2 ag: 7; PPARg SRC-3 ag: 5; PPARg SRC-1 ag: 21*; TR-FRET SRC-2 ct: 1686

How did CCN(CC)C(=O)Cn1c(=O)n(-c2ccccc2)c(=O)c2c3c(sc21)CCC3 do in these assays?
PPARg SRC-2 ag: 22*; PPARg SRC-3 ag: 5; PPARg SRC-1 ag: -2; TR-FRET SRC-2 ct: 2144*

What do the screens show for `CC(=O)CCc1ccc(OC(=O)c2cccnc2)cc1`?
PPARg SRC-2 ag: 26*; PPARg SRC-3 ag: 1; PPARg SRC-1 ag: 4; TR-FRET SRC-2 ct: 1983*

What do the screens show for `N#Cc1c(-c2ccco2)nc(SCC(=O)Nc2cccc(Cl)c2)[nH]c1=O`?
PPARg SRC-2 ag: 20; PPARg SRC-3 ag: 22; PPARg SRC-1 ag: 18; TR-FRET SRC-2 ct: 2164*

How did C/C(=N\Nc1nc2ccccc2[nH]1)c1ccc(C)o1 do in these assays?
SRC1 TRFRET art: 2081; PPARg SRC-2 ag: 12; SRC3 TRFRET art: 2059*; PPARg SRC-3 ag: 8; PPARg SRC-1 ag: 10; TR-FRET SRC-2 ct: 1556

Results for O=C(COc1ccccc1)Nc1nc(-c2ccc(S(=O)(=O)N3CCOCC3)cc2)cs1 ?
PPARg SRC-2 ag: 12; PPARg SRC-3 ag: 19; PPARg SRC-1 ag: 16; TR-FRET SRC-2 ct: 2563*

Results for CCC(C)(NC(=O)c1ccccn1)C(=O)NC1CCCC1 (stereo not given) ?
SRC1 TRFRET art: 1799; PPARg SRC-2 ag: -11; SRC3 TRFRET art: 1438; PPARg SRC-3 ag: 0; PPARg SRC-1 ag: 0; TR-FRET SRC-2 ct: 1371

How did CN1CCN(CC(O)COc2ccc(C34CC5CC(CC(C5)C3)C4)cc2)CC1 (stereo not given) do in these assays?
SRC1 TRFRET art: 1955; PPARg SRC-2 ag: 11; SRC3 TRFRET art: 1581; PPARg SRC-3 ag: 2; PPARg SRC-1 ag: -7; TR-FRET SRC-2 ct: 1659

Results for O=c1c(Cc2ccccc2)c(O)ccn1Cc1ccco1 ?
SRC1 TRFRET art: 1678; PPARg SRC-2 ag: -3; SRC3 TRFRET art: 1476; PPARg SRC-3 ag: 0; PPARg SRC-1 ag: 2; TR-FRET SRC-2 ct: 1443

How did CCCn1c(O)c(C=Nc2ccccc2)sc1=S do in these assays?
SRC1 TRFRET art: 1715; PPARg SRC-2 ag: -3; SRC3 TRFRET art: 1466; PPARg SRC-3 ag: -2; PPARg SRC-1 ag: -4; TR-FRET SRC-2 ct: 1498

Results for O=C(COC(=O)C1CCN(S(=O)(=O)c2cccs2)CC1)c1cc2ccccc2o1 ?
PPARg SRC-2 ag: 7; PPARg SRC-3 ag: 0; PPARg SRC-1 ag: -3; TR-FRET SRC-2 ct: 2135*

What do the screens show for `CC(C)CNS(=O)(=O)c1cc(C(=O)OCC(=O)c2ccc3c(c2)OCCO3)c(Cl)cc1Cl`?
SRC1 TRFRET art: 2142; PPARg SRC-2 ag: -3; SRC3 TRFRET art: 2107*; PPARg SRC-3 ag: -2; PPARg SRC-1 ag: -1; TR-FRET SRC-2 ct: 1804

What do the screens show for `Cc1ccc[n+](C2C(c3ccc([N+](=O)[O-])cc3)C(C#N)=C([S-])NC2(O)C2CC2)c1` (stereo not given)?
SRC1 TRFRET art: 1755; PPARg SRC-2 ag: 4; SRC3 TRFRET art: 1454; PPARg SRC-3 ag: 1; PPARg SRC-1 ag: 6; TR-FRET SRC-2 ct: 1527

What do the screens show for `COC(=O)c1c(NC(=O)COC(=O)c2ccc(C)s2)sc2c1CCCCC2`?
SRC1 TRFRET art: 1447; PPARg SRC-2 ag: 7; SRC3 TRFRET art: 1742; PPARg SRC-3 ag: 0; PPARg SRC-1 ag: -1; TR-FRET SRC-2 ct: 1436

How did CC(C)CCNC(=O)C(CC(C)C)N(Cc1ccc2c(c1)OCO2)C(=O)c1snc(C(N)=O)c1N (stereo not given) do in these assays?
SRC1 TRFRET art: 1600; PPARg SRC-2 ag: -1; SRC3 TRFRET art: 1436; PPARg SRC-3 ag: 0; PPARg SRC-1 ag: -1; TR-FRET SRC-2 ct: 1530

Results for [O-]c1c[n+](-c2ccc(-[n+]3cc([O-])on3)cc2)no1 ?
SRC1 TRFRET art: 1743; PPARg SRC-2 ag: 8; SRC3 TRFRET art: 1703; PPARg SRC-3 ag: 2; PPARg SRC-1 ag: 3; TR-FRET SRC-2 ct: 1534

Results for Fc1ccccc1CSc1nc2ncc(Br)cc2[nH]1 ?
PPARg SRC-2 ag: 24*; PPARg SRC-3 ag: 7; PPARg SRC-1 ag: 3; TR-FRET SRC-2 ct: 1920

How did Cc1ccccc1-n1c(C)cc(/C=N/NC(=O)c2ccncc2)c1C do in these assays?
PPARg SRC-2 ag: -6; PPARg SRC-3 ag: -6; PPARg SRC-1 ag: -4; TR-FRET SRC-2 ct: 1379

What do the screens show for `O=C(CCCCCn1c(=S)[nH]c2ccc(N3CCOCC3)cc2c1=O)NCc1ccccc1Cl`?
SRC1 TRFRET art: 1939; PPARg SRC-2 ag: 9; SRC3 TRFRET art: 3063*; PPARg SRC-3 ag: 13; PPARg SRC-1 ag: 7; TR-FRET SRC-2 ct: 1729

Results for CCc1ccc(C2CC(=O)N3CN(c4ccccc4)CSC3=C2C#N)cc1 (stereo not given) ?
PPARg SRC-2 ag: 9; PPARg SRC-3 ag: 16; PPARg SRC-1 ag: 5; TR-FRET SRC-2 ct: 1752

What do the screens show for `O=c1c2ccccc2nnn1COc1cccc(Cl)c1`?
SRC1 TRFRET art: 1864; PPARg SRC-2 ag: 5; SRC3 TRFRET art: 1816; PPARg SRC-3 ag: 1; PPARg SRC-1 ag: -1; TR-FRET SRC-2 ct: 1656

What do the screens show for `S=C(Nc1ccc2nsnc2c1)NC1CCCCC1`?
SRC1 TRFRET art: 2457*; PPARg SRC-2 ag: 6; SRC3 TRFRET art: 1898; PPARg SRC-3 ag: 9; PPARg SRC-1 ag: 11; TR-FRET SRC-2 ct: 1719

Results for O=C(C[n+]1cn(C(F)F)c2ccccc21)c1ccc(OC(F)F)cc1 ?
SRC1 TRFRET art: 1833; PPARg SRC-2 ag: 4; SRC3 TRFRET art: 1697; PPARg SRC-3 ag: 0; PPARg SRC-1 ag: -2; TR-FRET SRC-2 ct: 1465

Results for CCn1c2ccccc2c2cc(NC(=O)c3cc(OC)c(OC)c(OC)c3)ccc21 ?
PPARg SRC-2 ag: 6; PPARg SRC-3 ag: 13; PPARg SRC-1 ag: 8; TR-FRET SRC-2 ct: 1668

How did O=C(Cn1c2ccccc2c(=O)c2ccccc21)Nc1cccc(F)c1 do in these assays?
SRC1 TRFRET art: 1626; PPARg SRC-2 ag: -1; SRC3 TRFRET art: 1575; PPARg SRC-3 ag: -4; PPARg SRC-1 ag: 0; TR-FRET SRC-2 ct: 1517

Screens (PubChem)
